Screening results from PubChem.
Mtb BioA inh – blocks M. tuberculosis BioA enzyme activity | 360,000 tested, 0.096% active | inhibition, % at 9.99 µM | purified M. tuberculosis BioA enzyme, plate reader | AID 602481; in the data active = inhibition above about 40%
Y pestis TopoI – inhibitors of Yersinia pestis topoisomerase I; activity, % at 10 µM; AID 504884; 360,000 tested, 0.064% active; Y. pestis Topo-I cleavage product accumulation, plate reader; in the data active = activity above about 50%, passing the limit was not always enough
TcdB GH inh – TcdB glycohydrolase inhibition; P18177; TcdB glycohydrolase enzymatic assay, plate reader; inhibition, % at 9.99 µM; 350,000 tested, 0.24% active; AID 652162; in the data active = inhibition above about 10%
MazF activator – increases E. coli MazEF RNase cleavage of RNA; P0AE70; FAM/BHQ RNA-DNA oligo cleavage fluorescence, 5 h; activation, % at 20 µM; 350,000 tested, 0.32% active; AID 504720; in the data active = activation above about 50%
Target sequence (P0AE70 whole entry, looked up): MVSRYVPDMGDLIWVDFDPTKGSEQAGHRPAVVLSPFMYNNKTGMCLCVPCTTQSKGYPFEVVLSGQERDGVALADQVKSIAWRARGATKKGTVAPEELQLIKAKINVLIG
DUSP3 inh – blocks human VHR1 dual specificity phosphatase | AID 1654 | recombinant VHR phosphatase, pNPP absorbance | inhibition, % at 13.3 µM | 290,000 tested, 0.52% active; in the data active = inhibition above about 50%
Target sequence (P51452 whole entry, looked up): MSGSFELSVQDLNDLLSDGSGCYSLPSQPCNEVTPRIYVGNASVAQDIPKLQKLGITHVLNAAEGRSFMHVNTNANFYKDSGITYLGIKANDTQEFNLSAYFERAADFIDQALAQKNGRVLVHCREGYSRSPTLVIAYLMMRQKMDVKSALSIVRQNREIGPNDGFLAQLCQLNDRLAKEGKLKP
FadD28 binding – blocks FadD28 binding to the bisubstrate probe | fluorescence polarization | inhibition, % at 12.5 µM | 360,000 tested, 0.22% active; in the data active = inhibition above about 8.5%, passing the limit was not always enough
Active calls of the source: *; / = no result given; + = active, no number. Hits are enriched below; roughly 1% of the tested compounds scored in any of these assays.

SMILES	Mtb BioA inh	Y pestis TopoI	TcdB GH inh	MazF activator	DUSP3 inh	FadD28 binding
CN1CCN(C(=O)C[C@H]2C[C@H]3c4cc(NC(=O)Nc5ccc(F)cc5)ccc4O[C@H]3[C@H](CO)O2)CC1	1	/	-1	/	/	/
COc1cccc(CCNc2ccc(N3C(=O)CC(C)C3=O)cc2[N+](=O)[O-])c1 (stereo not given)	-1	24	0	7	-6	-2
COc1cccc(C(=O)Nc2ccccc2N2CCCC2)c1	0	-7	/	11	-1	-2
Cc1cnc([N+](=O)[O-])n1CCOC(=O)NC(=O)c1ccc(F)cc1	/	7	32*	-8	26	-3
O=C(c1cc(-c2ccccc2Cl)nc2ccc(Br)cc12)N1CCN(c2ccccn2)CC1	-1	55*	0	-9	5	-1
Cc1cccc(NC(=O)CN2C(=O)S/C(=C\c3ccc(-c4cccc(C(=O)O)c4C)o3)C2=O)c1	/	/	0	-51	6	/
COc1ccccc1NS(=O)(=O)c1ccc(-c2cnc(C3CC3)o2)cc1	-1	-13	-2	0	-14	-1
COc1ccc(/C=N/Nc2nnc(-c3ncc[nH]3)c3ccccc23)cc1	1	-4	/	-2	23	-2
O=Nc1c(-c2c(O)[nH]c3cc(Br)ccc23)[nH]c2ccccc12	-3	-9	-1	55*	10	0
C[C@@H]1CCCCO[C@@H](CN(C)C(=O)NC2CCCCC2)[C@H](C)CN([C@@H](C)CO)C(=O)c2cc(NS(=O)(=O)c3cccs3)ccc2O1	0	/	0	/	/	/
COc1cccc(/C(O)=C2/C(=O)C(=O)N(CCN3CCOCC3)C2c2cccs2)c1 (stereo not given)	-1	8	/	-7	53*	0
COc1cccc(NC(=O)CCC2CCN(C(=O)c3sccc3C)CC2)c1	4	16	1	1	18	-1
N#CC(C(=O)NCCc1ccccc1)c1nc2ccccc2nc1N1CCOCC1 (stereo not given)	-1	2	/	928*	2	1
Cc1ccccc1S(=O)(=O)N1C[C@@H](O)COC[C@H]2O[C@H](CC(=O)NCCc3ccccc3)CC[C@@H]21	2	/	1	/	/	/
O=S(=O)(c1ccccc1)N1CC2(C1)[C@H](c1ccccc1)[C@H](CO)N2CC1CC1	/	/	-12	/	/	/
O=C(O)c1cccc(-c2ccc(/C=N/Nc3ccc([N+](=O)[O-])cc3)o2)c1	2	-7	2	-4	4	23*
Cc1ccc(NC2CCCN(C(=O)CCN3CCOCC3)C2)cc1C (stereo not given)	0	9	1	-5	53*	-3
CCOc1ccccc1CNC(c1ccccc1)c1ccccc1	-1	52*	-2	-8	-6	-3
COc1ccc2nc(NNC(=O)C3COc4ccccc4O3)sc2c1 (stereo not given)	0	2	39*	1	-4	-3
Nc1cc2nsnc2cc1Br	2	-8	/	-4	52*	3
COc1cc(C=C2CN(C)C(=O)C2=O)ccc1O	12	1	21*	-22	/	-1
Cc1ccc(SCc2cc(=O)[nH]c(Nc3nc(C)c4ccccc4n3)n2)cc1	/	-1	/	-106	8	-2
Cc1nn2c(N3CCN(C4CCCC4)CC3)cc(C(C)(C)C)nc2c1-c1ccccc1	-1	-5	/	0	51*	-1
CCCCCCn1c(=O)[nH]c2nc3cc(N)ccc3nc2c1=O	/	/	/	364*	26	/
Cc1ccc(NC(=O)C2C3C=CC4(O3)C2C(=O)N(CCCN2CCCC2)C4C(=O)NC2CCCCC2)cc1Cl (stereo not given)	-1	3	2	15	53*	-4
SMILES	Mtb BioA inh	Y pestis TopoI	TcdB GH inh	MazF activator	DUSP3 inh	FadD28 binding
CCN(CC(=O)Nc1ccc(NC(C)=O)cc1)C(=O)C(c1ccccc1)c1ccccc1	/	-2	1	2	51*	-2
Nc1c(C(=O)C2CC2)sc2nc(-c3ccccc3)cc(C(F)(F)F)c12	-4	12	/	+	-29	1
CCCCn1c(NS(=O)(=O)c2ccccc2)c(C(=O)OCC)c2nc3ccccc3nc21	/	15	/	3	35	3
CCOc1cc(/C=C2\CN(C)C/C(=C\c3ccc(O)c(OCC)c3)C2=O)ccc1O	5	-2	-6	-17	10	-1
CC(=O)N1CCc2c(sc(NC(=O)Cc3ccc(C)cc3C)c2C#N)C1	-1	-5	-1	-6	58*	1
CC(C)NC(=O)Nc1ccc2c(c1)C(=O)N([C@H](C)CO)C[C@H](C)[C@H](CN(C)Cc1ccc(-c3ccccc3)cc1)O2	-3	/	2	/	/	/
CC(=O)OCC(=O)[C@@]12OC(C)(C)O[C@@H]1C[C@H]1[C@@H]3C[C@H](F)C4=CC(=O)C=C[C@]4(C)[C@@]3(F)[C@@H](O)C[C@@]12C	3	/	/	7	5	/
COc1cccc(-c2ccc([C@@H]3[C@H]4CN(C(=O)C5CCC5)CC(=O)N4[C@H]3CO)cc2)c1	/	/	1	/	/	/
CCN(CC)c1ccc(/C=N/NC(=O)c2ccc3nc[nH]c3c2)c(O)c1	-1	-16	/	9	16	27*
CN(C)S(=O)(=O)c1cc(NC(=O)CSc2cccc[n+]2[O-])ccc1Cl	0	-1	1	2	/	0
C[C@@H]1CN([C@@H](C)CO)C(=O)c2cc(C#Cc3cccnc3)cnc2O[C@@H]1CN(C)S(C)(=O)=O	5	/	0	/	/	/
CCCCCCC(N)CC(=O)O (stereo not given)	-5	-6	/	5	-4	0
COc1ccc(C(=O)NCc2cnn(C)c2C)cc1OC1CCN(C(C)C)CC1	-1	9	2	0	54*	0
COc1cc(/C=N/NC(=O)c2c(C)nc3ccc(Cl)cn23)cc(OC)c1OC	-2	-1	13*	10	28	-1
O=C(Nc1ccc(C(F)(F)F)cc1)N[C@H]1CC[C@H](CCn2cc(C3(O)CCCC3)nn2)O[C@H]1CO	-3	/	1	/	/	/
COCC#Cc1cnc2c(c1)C(=O)N([C@@H](C)CO)C[C@@H](C)[C@@H](CN(C)C(=O)c1ccc(F)cc1)O2	5	/	-1	/	/	/
COc1ccc(Cl)cc1/C=C/c1ccc2cccc(O)c2n1	/	-8	0	1	-2	0
COc1ccc(NC(=O)Nc2cccc([N+](=O)[O-])c2)cc1Cl	2	-18	1	106*	49	16*
O=C1c2cccc3c(O)ccc(c23)C(=O)N1Cc1ccccc1	-9	-2	/	380*	30	1
CC(C)C12NC(=O)NC(=O)N1CCS2 (stereo not given)	/	3	10*	5	/	-2
CNC(=O)COc1ccccc1C(=O)Nc1ccc2c(c1)oc1ccccc12	-2	-1	/	-36	55*	-2
C/C(=N\Nc1ccc(Cl)c(C(=O)O)c1)c1ccc2c(c1)OCO2	0	0	0	-1	14	-3
